Test [1] can be described thus: NCI Yeast Anticancer Drug Screen. Data for the rad50 strain (AID 155).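 Further: 0% = growth of vehicle-only cultures of the same strain.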 As to conditions: S. cerevisiae rad50 strain growth inhibition, hits give high values. In short, it runs like this: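 DNA repair mutant yeast, compound exposure, growth read-out; inhibition is taken relative to vehicle.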
Test [2] is described as follows: NCI Yeast Anticancer Drug Screen. Data for the mec2-1 strain (AID 157). The following applies: S. cerevisiae mec2-1 strain, hits give high values. In a few lines:
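Using mec2-1 yeast: add compound, measure growth, express inhibition versus vehicle-treated cultures.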

Test [3] in a line: NCI Yeast Anticancer Drug Screen. Data for the sgs1 mgt1 strain (AID 161).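 Further: 0% = growth of cultures given vehicle only.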 As to conditions: S. cerevisiae sgs1 mgt1 strain, hits give high values. In short, it runs like this: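 Compounds are added to genetically altered yeast, and growth is compared with cultures given vehicle alone to give percent inhibition.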
A short description of test [4]: NCI Yeast Anticancer Drug Screen. Data for the cln2 rad14 strain (AID 165).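 Further: 0% = growth equal to vehicle treated cultures.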 The following applies: S. cerevisiae cln2 rad14 strain, hits give high values. In a few lines:
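Yeast strain cln2 rad14, bearing defects in cell cycle control and DNA repair, serves as the test system; values reflect growth inhibition compared with vehicle.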

Test [5] is described as follows: NCI Yeast Anticancer Drug Screen. Data for the bub3 strain (AID 167). As to conditions: S. cerevisiae bub3 mutant strain, hits give high values. In a few lines:
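In this screen, a yeast mutant lacking normal mitotic checkpoint function is challenged with compound. Relative growth versus vehicle gives the inhibition value.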

Test [6] can be described thus: NCI Yeast Anticancer Drug Screen. Data for the mlh1 rad18 strain (AID 175). The following applies: S. cerevisiae mlh1 rad18 strain growth inhibition, hits give high values. In a few lines: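 Steps: expose repair-defective yeast to compound; measure growth; express inhibition against vehicle-treated controls.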
[7] abbreviates: at 5.0 µM (retest, dose inferred, filed as 0.5).
Where [8] appears, read: at 50.0 µM (retest, dose inferred, filed as 5.0).

Values joined by “and” are separate entries in the source; they are usually repeats but may differ in a detail not shown here. Equal values may be shown once. About 79,000 compounds went through this panel and 15% of them were active in at least one assay; those are over-represented in the sample as a whole. Values without a mark were called inactive. Active and inactive are the calls of the source. No stated cut-off is given here; in the data, active means growth inhibition above about 70%; inactive means the rest.

`C[CH2][Sn]([CH2]C)([S]CCS(=O)(=O)O)[S]CCS(=O)(=O)O` (tested in a mixture with another compound): the growth inhibition is 18% in test [1] (setting [7]); 26% in test [1] (setting [8]); 53.9% in test [1] (at 50.0 µM); 17% in test [2] (setting [7]); 46% in test [2] (setting [8]); 45.8% in test [2] (at 50.0 µM). In addition, the growth inhibition in test [3] (setting [7]) was -22%; in test [3] (setting [8]) it was 54%; in test [3] (at 50.0 µM), 27.3%; in test [4] (setting [7]), -10%; in test [4] (setting [8]), 67%; in test [4] (at 50.0 µM) it was 19%. The growth inhibition was -1% in test [5] (setting [7]); 66% in test [5] (setting [8]); 17.6% in test [5] (at 50.0 µM); 16% in test [6] (setting [7]); 32% in test [6] (setting [8]); -25.9% in test [6] (at 50.0 µM).

Regarding `CCCCCOC(=O)CCl`, the growth inhibition is 8% in test [1] (setting [7]); 69% in test [1] (setting [8]); 54.7% in test [1] (at 50.0 µM); 1% in test [2] (setting [7]); 16% in test [2] (setting [8]); 1.75% in test [2] (at 50.0 µM). The growth inhibition in test [3] (setting [7]) was 4%; in test [3] (setting [8]), 40%; in test [3] (at 50.0 µM), 32.2%; in test [4] (setting [7]) it was 1%; in test [4] (setting [8]), 8%; in test [4] (at 50.0 µM) it was 16.5%. Also, the growth inhibition was 0% in test [5] (setting [7]); -5% in test [5] (setting [8]); -27.6% in test [5] (at 50.0 µM); 11% in test [6] (setting [7]); 32% in test [6] (setting [8]); 19.4% in test [6] (at 50.0 µM).

On to `C[n+]1c(/C=C/c2ccc(O)c(O)c2)[se]c2ccccc21`, for which the growth inhibition in test [1] (setting [7]) is 12%; in test [1] (setting [8]), 72% (active); in test [1] (at 50.0 µM), 77.7% (active); in test [2] (setting [7]), 3%; in test [2] (setting [8]) it was 80% (active); in test [2] (at 50.0 µM) it was 70.6% (active). For the same compound, the growth inhibition is 48% in test [3] (setting [7]); 81% (active) in test [3] (setting [8]); 82.7% (active) in test [3] (at 50.0 µM); 19% in test [4] (setting [7]); 53% in test [4] (setting [8]); 66.9% in test [4] (at 50.0 µM). Besides, the growth inhibition in test [5] (setting [7]) is -3%; in test [5] (setting [8]), 61%; in test [5] (at 50.0 µM) it was 56.1%; in test [6] (setting [7]), 18%; in test [6] (setting [8]) it was 80% (active); in test [6] (at 50.0 µM), 77% (active).

As to `O=C(O)/C=C\c1c[nH]c2ccccc12`, the growth inhibition in test [1] (setting [7]) is 10%; in test [1] (setting [8]), 97% (active); in test [1] (at 50.0 µM), 75.8% (active); in test [2] (setting [7]), -2%; in test [2] (setting [8]), 89% (active); in test [2] (at 50.0 µM) it was 38.3%. For the same compound, the growth inhibition in test [3] (setting [7]) is 2%; in test [3] (setting [8]), 87% (active); in test [3] (at 50.0 µM) it was 60.2%; in test [4] (setting [7]), -6%; in test [4] (setting [8]), 89% (active); in test [4] (at 50.0 µM), 1.45%. The growth inhibition in test [5] (setting [7]) is -2%; in test [5] (setting [8]) it was 95% (active); in test [5] (at 50.0 µM), 50.8%; in test [6] (setting [7]), -17%; in test [6] (setting [8]) it was 97% (active); in test [6] (at 50.0 µM) it was 42.4%.

For the compound `Oc1ccc([Te]CCNCC[Te]c2ccc(O)cc2)cc1`, the growth inhibition in test [1] (setting [7]) is 58%; in test [1] (setting [8]) it was 58%; in test [1] (at 50.0 µM), 40.8%; in test [2] (setting [7]), 37%; in test [2] (setting [8]), 37%; in test [2] (at 50.0 µM), 0.3%. Moreover, the growth inhibition is 40% in test [3] (setting [7]); 40% in test [3] (setting [8]); 16.1% in test [3] (at 50.0 µM); 13% in test [4] (setting [7]); 13% in test [4] (setting [8]); 48.3% in test [4] (at 50.0 µM). For the same compound, the growth inhibition in test [5] (setting [7]) was 29%; in test [5] (setting [8]), 29%; in test [5] (at 50.0 µM), 30.9%; in test [6] (setting [7]) it was 36%; in test [6] (setting [8]) it was 36%; in test [6] (at 50.0 µM) it was 71.5% (active).

As to `CC[C@@]1(O)CC(OC2CC(N3CCOCC3)C(O)C(C)O2)c2c(O)c3c(c(O)c2[C@H]1O)C(=O)c1cccc(O)c1C3=O` (some centres not stated), the growth inhibition in test [1] (setting [7]) was 96% (active); in test [1] (setting [8]) it was 98% (active); in test [1] (at 50.0 µM) it was 59.3%; in test [2] (setting [7]), 36%; in test [2] (setting [8]), 99% (active); in test [2] (at 50.0 µM), 51.2%. Besides, the growth inhibition in test [3] (setting [7]) was 63%; in test [3] (setting [8]), 99% (active); in test [3] (at 50.0 µM) it was 49.4%; in test [4] (setting [7]) it was 31%; in test [4] (setting [8]), 99% (active); in test [4] (at 50.0 µM) it was 97.3% (active). The growth inhibition is 24% in test [5] (setting [7]); 99% (active) in test [5] (setting [8]); 99% (active) in test [5] (at 50.0 µM); 52% in test [6] (setting [7]); 98% (active) in test [6] (setting [8]); 51.1% in test [6] (at 50.0 µM).

In the case of `Oc1cc[c]([Hg][Cl])cc1`, the growth inhibition in test [1] (setting [7]) is 99% (active); in test [1] (setting [8]), 99% (active); in test [1] (at 50.0 µM), 99.5% (active) and 100% (active); in test [2] (setting [7]) it was 100% (active); in test [2] (setting [8]), 100% (active); in test [2] (at 50.0 µM), 99.5% (active) and 99.7% (active). Moreover, the growth inhibition was 100% (active) in test [3] (setting [7]); 99% (active) and 100% (active) in test [3] (setting [8]); 99.1% (active) and 100% (active) in test [3] (at 50.0 µM); 99% (active) in test [4] (setting [7]); 99% (active) in test [4] (setting [8]); 98.2% (active) and 99.5% (active) in test [4] (at 50.0 µM). In addition, the growth inhibition in test [5] (setting [7]) is 99% (active) and 100% (active); in test [5] (setting [8]), 99% (active) and 100% (active); in test [5] (at 50.0 µM), 99.6% (active) and 99.7% (active); in test [6] (setting [7]), 99% (active); in test [6] (setting [8]) it was 99% (active); in test [6] (at 50.0 µM) it was 99.2% (active) and 99.3% (active).

Regarding `c1ccc(P(CC[As](c2ccccc2)c2ccccc2)CC[As](c2ccccc2)c2ccccc2)cc1`, the growth inhibition is 95% (active) in test [1] (setting [7]); 95% (active) in test [1] (setting [8]); 89% (active) in test [1] (at 50.0 µM); 81% (active) in test [2] (setting [7]); 81% (active) in test [2] (setting [8]); 90.8% (active) in test [2] (at 50.0 µM). The growth inhibition is 47% in test [3] (setting [7]); 47% in test [3] (setting [8]); 88.5% (active) in test [3] (at 50.0 µM); 76% (active) in test [4] (setting [7]); 76% (active) in test [4] (setting [8]); 89.3% (active) in test [4] (at 50.0 µM). The growth inhibition in test [5] (setting [7]) is 84% (active); in test [5] (setting [8]), 84% (active); in test [5] (at 50.0 µM), 90.8% (active); in test [6] (setting [7]), 80% (active); in test [6] (setting [8]), 80% (active); in test [6] (at 50.0 µM) it was 88.6% (active).

As for `CC1C2C=CC1C(c1c3ccc(=O)c(O)c-3oc3c(O)c(O)ccc13)C2C(=O)O` (configuration not stated), the growth inhibition in test [1] (setting [7]) is 11%; in test [1] (setting [8]), 33%; in test [1] (at 50.0 µM) it was 17%; in test [2] (setting [7]), -1%; in test [2] (setting [8]) it was 10%; in test [2] (at 50.0 µM) it was 47.8%. Besides, the growth inhibition in test [3] (setting [7]) was 2%; in test [3] (setting [8]), 33%; in test [3] (at 50.0 µM), 53%; in test [4] (setting [7]) it was -23%; in test [4] (setting [8]), 0%; in test [4] (at 50.0 µM), -35.2%. The growth inhibition in test [5] (setting [7]) was 9%; in test [5] (setting [8]), 37%; in test [5] (at 50.0 µM) it was -8.35%; in test [6] (setting [7]), 7%; in test [6] (setting [8]), 35%; in test [6] (at 50.0 µM), 8.3%.

The values are drawn from PubChem BioAssay (NCI).
